Screening results as filed in PubChem BioAssay.
Only some compounds are listed: those with a hit (about 7.5% of all), similar ones and a draw of the others.
SMN2 splice up = SMN2 splice variant enhancement | 210,000 tested, 2.8% active | Potency, µM (titrated, usually from 46.1 µM), for the others: at the highest dose activity change, positive = activation, hits mostly activators | AID 1458 | HEK293 SMN2-luciferase splicing reporter, luminescence, 30-36 h; further: % of control where 0% means no effect; nearly all actives have a fitted effect of over 55% in size
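HEK293 cells carry an SMN2 minigene-luciferase reporter in which exon 7 inclusion puts luciferase in frame. Cells were seeded at 2000 cells/well, attached for 10-12 hours, then exposed to compounds for 30-36 hours at 37C before ONE-Glo luminescence.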
Rab9 promoter act = Rab9 promoter activation. 320,000 tested, 2.8% active. Huh7 Rab9 promoter-luciferase reporter, luminescence, 24 h. Potency, µM (top dose mostly 9.22 µM), for inactives: at the top dose activation, negative = inhibition, most hits filed as activators; further: % of control where 0% means no effect; nearly all actives have a fitted effect of over 60% in size
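Luminescence from Amplite-detected luciferase (10 minutes, ambient) reports Rab9 promoter activation. Before that, stable Rab9-luciferase Huh7 cells (1500/well, reduced-serum OP-MEM I plus 10% FBS) were exposed to compound for 24 hours at 37C.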
ELG1 genotoxic = inducers of genotoxicity in HEK293T ELG1-luciferase cells | HEK293T ELG1-luciferase reporter, luminescence, 16 h | Potency, µM (titrated, usually from 46 µM), without a hit: at the top dose activity change, positive = activation, usual class: activators | 330,000 tested, 1.3% active | AID 504466; further: % of control where 0% means no effect; nearly all actives have a fitted effect of over 60% in size
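Genotoxicity was scored as increased ELG1-luciferase reporter signal, measured by ONE-Glo luminescence (30 min, room temperature). Compound or vehicle exposure of the HEK293T reporter cells lasted 16 hr at 37°C.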
FLuc modulator = counter-screen for miR-21 project: firefly luciferase inhibitors or activators. P08659. purified FLuc, Km substrates, luminescence inhibition. Potency, µM (top dose mostly 57.5 µM), for inactives: top-dose activity change, negative = inhibition, hits mostly inhibitors. 360,000 tested, 6.9% active;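 further: plate controls were vehicle for no effect and reference inhibitor for full effect; nearly all actives have a fitted effect of over 55% in size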
Target sequence (P08659 whole entry, looked up): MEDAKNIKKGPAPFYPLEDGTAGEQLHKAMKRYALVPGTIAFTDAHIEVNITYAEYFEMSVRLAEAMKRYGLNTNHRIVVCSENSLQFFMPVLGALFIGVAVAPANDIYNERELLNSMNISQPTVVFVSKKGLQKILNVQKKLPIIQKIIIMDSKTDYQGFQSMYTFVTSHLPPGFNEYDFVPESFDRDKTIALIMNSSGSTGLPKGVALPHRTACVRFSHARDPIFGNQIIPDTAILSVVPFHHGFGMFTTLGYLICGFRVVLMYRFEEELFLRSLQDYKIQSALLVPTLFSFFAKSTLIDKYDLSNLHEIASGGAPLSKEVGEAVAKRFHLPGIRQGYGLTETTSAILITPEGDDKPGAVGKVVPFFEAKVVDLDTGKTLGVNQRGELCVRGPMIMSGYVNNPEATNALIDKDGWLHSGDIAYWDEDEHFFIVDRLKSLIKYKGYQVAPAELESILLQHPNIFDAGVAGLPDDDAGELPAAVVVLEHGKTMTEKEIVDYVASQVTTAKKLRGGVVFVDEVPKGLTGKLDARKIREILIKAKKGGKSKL
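Biochemical qHTS of compounds, final roughly 60 µM downward over six points, against 10 nM purified firefly luciferase using Km concentrations of substrates (10 uM D-luciferin, 10 uM ATP) in Tris acetate pH 7.5 buffer; luminescence output.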
KinaseGlo FLuc = blocks Kinase-Glo luciferase, a counter-screen artifact | Kinase-Glo luciferase, ATP luminescence, 8 min | Potency, µM (series often up to 38.3 µM), for inactives: at the highest dose activity change, negative = inhibition, hits mostly inhibitors | 200,000 tested, 0.28% active | AID 1379; further: on the % scale 0 is the no-effect control and ±100 the full control effect; nearly all actives have a fitted effect of over 60% in size
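Recombinant Kinase-Glo luciferase, 10 uM ATP (linear range), luciferin; imidazole pH 7.2 / KCl / MgCl2 / Tween / BSA buffer; 8 min RT; luminescence.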
NPC1 promoter act = NPC1 promoter activation. Potency, µM (top dose mostly 9.22 µM), without a hit: top-dose activation, usual class: activators. AID 485313. 320,000 tested, 2.4% active. Huh7 NPC1 promoter luciferase reporter, 24 h; further: % of control where 0% means no effect; nearly all actives have a fitted effect of over 60% in size
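Compounds in DMSO were transferred onto Huh7 NPC1-luciferase reporter cells pre-incubated 2 h; after 24 h at 37 °C, Amplite reagent was dispensed and luminescence recorded 10 min later.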
* = called active by the depositor; ? = inconclusive; nt = no result given; [ ] = dose if it differs, or a comment. The call rests on the fitted dose curve; in most records, active means well fitted curve in the direction sought with a large enough effect; inconclusive means small, poorly fitted or top-dose-only effect, or another doubt; inactive means no such curve, though single readings can be large; an effect the other way counts as inactive or inconclusive. Potency means the concentration at half of the fitted maximal effect.

SMILES	SMN2 splice up	Rab9 promoter act	ELG1 genotoxic	FLuc modulator	KinaseGlo FLuc	NPC1 promoter act
O=C(NC(=S)N1CCOCC1)c1cn(-c2ccccc2)nc1-c1ccccc1	nt	1%	-8%	17µM*	nt	0%
CCOC(=O)N/N=C/c1ccc(N(CC)CC)cc1O	?	-2%	?	24µM*	-1%	-11%
O=C(/C=C/c1cc2ccccc2o1)c1ccccc1O	nt	?	?	2.4µM*	nt	?
Cc1ccc(C)c(CNC(=O)Nc2ccccc2)c1	nt	?	?	13µM*	nt	?
CCOC(=O)c1c(NC(=S)Nc2ccc(Cl)cc2)sc(C)c1C	6%	0%	5%	3%	19%	1%
CCOc1ccc(NC(=O)c2cnn3c2NC(C)=C(C(=O)Nc2ccc(Cl)cc2)C3c2ccc(OC)c(OC)c2)cc1 (stereo not given)	7%	nt	nt	-1%	nt	nt
COc1ccc(CC2SC(N)=NC2=O)cc1 (stereo not given)	nt	0%	-2%	4%	nt	0%
O=S(=O)(Nc1ccc2c(c1)OCO2)c1ccccc1	-7%	1%	3%	4%	-3%	-2%
CCCCNC(=S)Nc1ccc(-c2nc3ccc(C)cc3s2)cc1	3.5µM*	2.8µM*	4.6µM*	1.7µM*	2%	3.5µM*
O=C(Nc1cccc(Cl)c1)Nc1nccs1	-9%	?	-1%	19µM*	-1%	?
Cc1c(Br)c(C(=O)NNC(=O)c2ccc(C(C)(C)C)cc2)nn1C	nt	21%	0%	?	nt	26%
O=C(CSc1oc(-c2ccco2)nc1S(=O)(=O)c1ccc(Cl)cc1)Nc1ccc(F)cc1	-8%	nt	nt	-2%	nt	nt
CC(=O)N(CN1C(=O)c2ccccc2C1=O)c1cccc(C)c1	-4%	2%	0%	13%	-4%	-4%
O=C(O)[C@@H]1CN[C@@H](C(=O)O)C1	-1%	nt	nt	nt	nt	nt
COc1ccc(/C=C2/C(=O)N(c3cccc(F)c3)N=C2C)c(OC)c1	nt	0%	-6%	?	nt	2%
COc1ccc(OCC(=O)Nc2ccc(C)cc2)cc1	9%	3%	18%	?	-5%	-2%
COc1cccc(/C=C/C(=O)NNC(=O)c2ccncc2)c1	nt	-1%	0%	?	nt	0%
COc1ccc(-c2nnc(-c3ccc(F)cc3)o2)cc1	nt	1µM*	3.7µM*	2.1µM*	nt	1.3µM*
Cc1ccsc1C(=O)OCC(=O)N1CCc2ccccc2C1	25µM*	0.79µM*	?	8.5µM*	1%	2.8µM*
O=C(CSc1nc2ccccc2s1)NCC1CCCO1 (stereo not given)	nt	19%	10%	-8%	nt	1%
COCC(=O)Nc1ccc(C(C)C)cc1	?	26%	?	24µM*	-7%	27%
O=c1oc2cc(O)ccc2c2ccccc12	-12%	-2%	16%	-5%	-2%	1%
Nc1nn2c(-c3ccccc3)cc(=O)[nH]c2c1N=Nc1ccc(O)cc1	-44%	-1%[1.84 µM]	-11%	6.7µM*	-12%	-2%
Nc1nc(SCc2ccccc2)ns1	13µM*	?	18µM*	?	2%	28%
CCc1ccc(C(=O)COC(=O)c2cccnc2Cl)cc1	20%	7%	-2%	0.43µM*	-25%	1%
SMILES	SMN2 splice up	Rab9 promoter act	ELG1 genotoxic	FLuc modulator	KinaseGlo FLuc	NPC1 promoter act
CN(Cc1ccc(F)cc1)C(=O)CCc1nnc(-c2ccccc2)o1	nt	?	?	17µM*	0%	?
Cc1cc(C(=O)Cn2nc(C(=O)O)c3ccccc3c2=O)c(C)n1-c1ccc(OC(F)F)cc1	-52%	1%	-11%	-16%	-1%	0%
Nc1cccc(NC(=O)c2cccs2)c1	?	21%	-1%	-16%	1%	10%
O=c1[nH]nc(SCc2nc3ccccc3s2)n1C1CC1	?	?	21µM*	24µM*	-4%	10%
Brc1ccccc1OCCCn1cnc2ccccc21	?	4µM*	5.8µM*	2.4µM*	-2%	3.2µM*
O=C(O)c1ccc(NC(=O)c2ccc3c(c2)C(=O)N(CC2CCCO2)C3=O)cc1 (stereo not given)	nt	-2%	-1%	?	nt	3%
